{
  "source": "PubChem BioAssay (NCI)",
  "note": "The panel holds about 79,000 compounds, 15% with a hit somewhere; the sample as a whole holds those more often. Values without a mark were called inactive. Active and inactive are the calls of the source. No stated cut-off is given here; in the data, active means growth inhibition above about 70%; inactive means the rest.",
  "data": [
    {"assay": "NCI Yeast Anticancer Drug Screen. Data for the sgs1 mgt1 strain (AID 161);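 further: 0% = growth of cultures given vehicle only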", "conditions": "S. cerevisiae sgs1 mgt1 strain, at 50.0 µM (retest, dose inferred, filed as 5.0), hits give high values", "procedure,_shortened": "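Mutant yeast exposed to compound; growth scored against vehicle-only wells.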", "values": [
      {"smiles": "CCSC1(SCC)C(=O)OC2=C(CCCC2)C1N1CCOCC1", "note": "(stereo not given)", "growth inhibition": "18%"},
      {"smiles": "NC(=O)C(CCc1cccc2ccccc12)c1ccccc1", "note": "(stereo not given)", "growth inhibition": "24%"},
      {"smiles": "NC(CCCCCC(N)C(=O)O)C(=O)O", "note": "(stereo not given)", "growth inhibition": "-66%"},
      {"smiles": "CN(C)CC(CN(C)C)C(=O)C1CCCCC1", "growth inhibition": "71% (active)"},
      {"smiles": "O=C1/C(=C/c2ccc([N+](=O)[O-])cc2)Sc2scc(-c3cccc([N+](=O)[O-])c3)[n+]21", "growth inhibition": "99% (active)"},
      {"smiles": "CC(C)(C)c1cc(C(P(=O)(c2ccccc2)c2ccccc2)P(=O)(c2ccccc2)c2ccccc2)cc(C(C)(C)C)c1O", "growth inhibition": "97% (active)"},
      {"smiles": "COC(=O)c1cc(=O)n(-c2ccccc2C(F)(F)F)c(SC)n1", "growth inhibition": "94% (active)"},
      {"smiles": "CSC(SC)=C1C(=O)NC(Cc2ccccc2)C1=O", "note": "(stereo not given)", "growth inhibition": "66%"},
      {"smiles": "c1ccc(C(c2ccccc2)c2ccc3ccccc3n2)cc1", "growth inhibition": "92% (active)"},
      {"smiles": "CN(C)c1nc(N(C)C)nc([N+](C)(C)C)n1", "growth inhibition": "-4%"},
      {"smiles": "CCCNC(=S)N/N=C(/C)c1nccc2ccccc12", "growth inhibition": "88% (active)"},
      {"smiles": "OC(CN1CCc2ccccc2C1)c1ccc2ccccc2c1", "note": "(stereo not given)", "growth inhibition": "86% (active)"},
      {"smiles": "Nc1nc(N)c2nc(CNc3ccc(C(=O)NC(CCC(=O)O)C(=O)O)cc3)ccc2n1", "note": "(stereo not given)", "growth inhibition": "16%"},
      {"smiles": "O=c1c2ccccc2c2ccccc2n1O", "growth inhibition": "94% (active)"},
      {"smiles": "CC(=O)N1c2ccccc2Sc2ccc3ccc(C(=O)CCl)cc3c21", "growth inhibition": "98% (active)"},
      {"smiles": "CC(NNC(=S)N1CC2CCC(CC2)C1)c1nccc2ccccc12", "note": "(stereo not given)", "growth inhibition": "96% (active)"},
      {"smiles": "O=C1O/C(=C(\\Cc2ccccc2)c2ccccc2)N(c2ccccc2)C1=O", "growth inhibition": "28%"},
      {"smiles": "S=c1sc2ccccc2n1C=Nc1ccccc1", "growth inhibition": "96% (active)"},
      {"smiles": "CSc1nc(NC2OC(CO)C(O)C(O)C2O)c(Cl)c(=O)[nH]1", "note": "(stereo not given)", "growth inhibition": "0%"},
      {"smiles": "C=CCN1/C(=C\\C=C\\c2ccc3cc(C)ccc3[n+]2CC=C)C=Cc2cc(C)ccc21", "growth inhibition": "98% (active)"},
      {"smiles": "S=c1[nH]nc(SCc2ccc(Cl)c(Cl)c2)c2[nH]cnc12", "growth inhibition": "-14%"},
      {"smiles": "Nc1ccc(C(=O)/C=C/c2ccccn2)cc1", "growth inhibition": "60%"},
      {"smiles": "CCOC(=O)C(C(=O)O)(C(c1ccccc1)c1ccccc1)C(c1ccccc1)c1ccccc1", "growth inhibition": "99% (active)"},
      {"smiles": "CSC(=S)n1nc(-c2ccccc2)c(N=Nc2ccc(Br)cc2)c1-c1ccccc1", "growth inhibition": "25%"},
      {"smiles": "COc1ccc([N+](=O)[O-])cc1Nc1c2ccccc2nc2ccccc12", "growth inhibition": "58%"},
      {"smiles": "C=CCN1/C(=C/C=C\\c2sc3ccccc3[n+]2CC=C)Sc2ccccc21", "growth inhibition": "99% (active)"},
      {"smiles": "COc1ccc(/C=C/C(C(=O)O)C(=O)O)cc1", "growth inhibition": "59%"},
      {"smiles": "CN(C)C(=O)c1cc(Br)cc(-c2ccccc2)c1O", "growth inhibition": "86% (active)"},
      {"smiles": "Cc1cc(N=[N+]=[N-])c2cc(C3CCCCC3)ccc2n1", "growth inhibition": "99% (active)"},
      {"smiles": "[Cu+2].[O-]/N=C/c1cccc(O)c1[O-].[O-]/N=C/c1cccc(O)c1[O-]", "growth inhibition": "99% (active)"},
      {"smiles": "c1ccc(Cn2nnc(-c3ccccc3)c2-c2ccccc2)cc1", "growth inhibition": "96% (active)"},
      {"smiles": "CCOc1ccc2nc(Cl)sc2c1", "growth inhibition": "79% (active)"},
      {"smiles": "CCOC(=O)c1sc2c(c1O)c(=O)n(-c1ccccc1)c(=S)n2-c1ccccc1", "growth inhibition": "98% (active)"},
      {"smiles": "O=C(O)c1c[nH]c2cc(Cl)ccc2c1=O", "growth inhibition": "-3%"},
      {"smiles": "Cc1cc2c(cc1O)CC[C@@H]1[C@@H]2CC[C@]2(C)[C@@H](O)CC[C@@H]12", "growth inhibition": "-32%"},
      {"smiles": "NC(=O)NOCC1NC(=O)NC1=O", "note": "(stereo not given)", "growth inhibition": "-10%"},
      {"smiles": "CCOC(=O)c1cnc2cc3cccccc3n2c1=O", "growth inhibition": "65%"},
      {"smiles": "CC(CO)CCC(=O)C(C)C1C(=O)CC2CC3CC(O)CCC3(C)CC21C", "note": "(stereo not given)", "growth inhibition": "48%"},
      {"smiles": "N#CSC#Cc1ccc(C#CSC#N)cc1", "growth inhibition": "97% (active)"},
      {"smiles": "CCS/C(SC)=C(/c1ccccc1)[P+](c1ccccc1)(c1ccccc1)c1ccccc1", "growth inhibition": "99% (active)"}
    ]}
  ]
}
